A selection: hits, their analogues and other compounds. The true share with any hit is near 3.1%.
Mtb FBA inh: Mtb FBA enzyme inhibitors, primary screen, biochemical, fluorescence, strain H37Rv; Fructose-bisphosphate aldolase (Mycobacterium tuberculosis (strain ATCC 25618 / H37Rv)), …; purified M. tuberculosis FBA, fluorescence read-out; inhibition, % at 1 µM; 2.3% of 360,000 active; AID 588726, 2011;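 note: 0% = vehicle and 100% = reference inhibitor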
Target sequence (P9WQA3 whole entry, looked up): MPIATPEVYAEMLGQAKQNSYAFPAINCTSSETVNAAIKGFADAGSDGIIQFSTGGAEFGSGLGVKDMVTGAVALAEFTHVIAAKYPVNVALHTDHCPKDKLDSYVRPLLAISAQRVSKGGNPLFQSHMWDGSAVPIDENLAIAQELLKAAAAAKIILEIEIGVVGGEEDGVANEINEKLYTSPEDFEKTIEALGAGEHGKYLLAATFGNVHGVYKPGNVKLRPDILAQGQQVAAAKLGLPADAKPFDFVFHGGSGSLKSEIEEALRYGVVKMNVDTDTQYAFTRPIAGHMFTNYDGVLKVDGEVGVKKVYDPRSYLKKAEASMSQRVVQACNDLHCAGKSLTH
GDH-TPI counter-1: GDH-TPI coupling enzyme inhibitors, primary screen, artefact control for M. tuberculosis FBA inhibitor project, biochemical, absorbance, full deck. 1.2% of 360,000 active. GDH-TPI coupled enzyme counterscreen, NADH absorbance. AID 588335, 2011. inhibition, % at 4.8 µM; in the data active = inhibition above about 30%;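 note: 0% = DMSO wells and 100% = wells lacking the enzyme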
FadD28 binding: inhibitors of FadD28 bisubstrate probe binding, primary screen, biochemical, fluorescence polarization, single point. Mycobacterium tuberculosis FadD28 fatty-acid-AMP ligase. inhibition, % at 12.5 µM. 0.22% of 360,000 active; in the data active = inhibition above about 8.5%, passing the limit was not always enough
3CLpro inhibitor: SARS-CoV 3CLpro protease inhibitors, primary screen, biochemical, quenched FRET. Replicase polyprotein 1ab (Severe acute respiratory syndrome coronavirus), P0C6X7. recombinant SARS-CoV 3CLpro, quenched FRET peptide cleavage. inhibition, % at 6 µM. 0.14% of 290,000 active. AID 1706, 2009; in the data active = inhibition above about 12%
BioA inh: M. tuberculosis BioA enzyme inhibitors, primary screen, biochemical, plate reader, single point, HTS | 7,8-diaminopelargonic acid synthase BioA (Mycobacterium tuberculosis) | purified M. tuberculosis BioA enzyme | inhibition, % at 9.99 µM | 0.096% of 360,000 active | AID 602481, 2012; in the data active = inhibition above about 40%
Mtb FBA confirm: M. tuberculosis aldolase blockers, biochemical, fluorescence, strain H37Rv, confirmation; purified M. tuberculosis FBA, fluorescence read-out; 78% of 5,600 active; shares compounds with Mtb FBA inh; inhibition, % at 1 µM; AID 651616, 2012;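 note: 0% = vehicle wells and 100% = reference inhibitor wells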
GDH-TPI counter-2: GDH-TPI coupling enzyme inhibitors, artefact control for M. tuberculosis FBA inhibitor project, biochemical, fluorescence, high throughput; shares compounds with Mtb FBA inh; GDH-TPI coupled enzyme counterscreen; inhibition, % at 1 µM; 81% of 5,600 active; AID 652141, 2013; in the data active = inhibition above about 10%
Numbers without * were called inactive. Cut-off read from the data, not from the text of the source, unless noted: active = inhibition above about 27%; inactive = the rest.

Screening COC(=O)Cc1c(C)c2ccc(OCC(=O)N3CCC(C)CC3)c(C)c2oc1=O returned Mtb FBA inh 84*, GDH-TPI counter-1 19, FadD28 binding 0, 3CLpro inhibitor 0, BioA inh 1, Mtb FBA confirm 54* and GDH-TPI counter-2 50*.
Screening Cc1cc2[nH]c(=O)c(=O)[nH]c2cc1S(=O)(=O)NC1CCC(C)CC1 (configuration not stated) returned Mtb FBA inh 29*, GDH-TPI counter-1 14, FadD28 binding -1, 3CLpro inhibitor -2, BioA inh -1, Mtb FBA confirm 191* and GDH-TPI counter-2 188*.
For COc1cc(-c2cc3nc(NCCN(C)C)ccn3n2)cc(OC)c1OC the results were Mtb FBA inh 2, GDH-TPI counter-1 9, FadD28 binding -2 and BioA inh -3.
Cc1cccc(S(=O)(=O)c2c(N)n(/N=C/c3ccccc3)c3nc4ccccc4nc23)c1 was read as Mtb FBA inh -2, GDH-TPI counter-1 7, FadD28 binding -1, 3CLpro inhibitor -2 and BioA inh -1.
For CCOC(=O)CCSc1nc(C)c2cc(OC)ccc2n1 the results were Mtb FBA inh 36*, GDH-TPI counter-1 0, FadD28 binding -3, 3CLpro inhibitor 4, BioA inh -3, Mtb FBA confirm 140* and GDH-TPI counter-2 116*.
Screening CCn1c(SC(=O)NC2CCCCC2)nnc1-c1cccs1 returned Mtb FBA inh 46*, GDH-TPI counter-1 16, FadD28 binding 0, 3CLpro inhibitor 0, BioA inh 0, Mtb FBA confirm -2 and GDH-TPI counter-2 0.
Screening C[C@@H]1CN([C@@H](C)CO)S(=O)(=O)c2ccc(-c3cccc(F)c3)cc2O[C@H]1CN(C)C(=O)c1cccc(F)c1 returned BioA inh 4.
Screening c1ccc(CSc2nnc(-c3cccnc3)o2)cc1 returned Mtb FBA inh 2, GDH-TPI counter-1 2, FadD28 binding 0 and 3CLpro inhibitor -5.
Screening CCCCn1c(N)nc2ccccc21 returned Mtb FBA inh 0, GDH-TPI counter-1 1, FadD28 binding -2, 3CLpro inhibitor 3 and BioA inh 0.
CC1=CC2=NC(=O)CC(C)(C(=O)N(CC(=O)NC3CCCC3)Cc3ccc(Cl)cc3)N2C=C1 (configuration not stated) was read as Mtb FBA inh 58*, GDH-TPI counter-1 -4, FadD28 binding -2, 3CLpro inhibitor 4, BioA inh -3, Mtb FBA confirm 115* and GDH-TPI counter-2 122*.
C[C@H](CO)N1C[C@H](C)[C@H](CN(C)C(=O)C2CC2)Oc2cc(C3=CCCCC3)ccc2S1(=O)=O was read as BioA inh 3.
`CC(Oc1ccc2c(-c3ccccc3)cc(=O)oc2c1)C(=O)NCC1CCC(C(=O)O)CC1` (configuration not stated) gave Mtb FBA inh -1, GDH-TPI counter-1 21, FadD28 binding -3, 3CLpro inhibitor 5 and BioA inh 3.
For C[C@H](CO)N1C[C@H](C)[C@@H](CN(C)C(=O)C2CC2)Oc2cc(-c3ccccc3F)ccc2S1(=O)=O the results were BioA inh 6.
`Cn1nc([N+](=O)[O-])c(C(C#N)c2ccccn2)c(Cl)c1=O` (configuration not stated) gave Mtb FBA inh -1, GDH-TPI counter-1 12, FadD28 binding 1 and 3CLpro inhibitor 2.
Cc1[nH]nc2c1C(c1cccc(O)c1)C1=C(CC(C)(C)CC1=O)N2 (configuration not stated) was read as Mtb FBA inh 33*, GDH-TPI counter-1 9, FadD28 binding -2, 3CLpro inhibitor 3, Mtb FBA confirm 17 and GDH-TPI counter-2 14*.
Screening CCOC(=O)c1sc(N/N=C/c2ccc(N(C)C)cc2)nc1C returned Mtb FBA inh 3, GDH-TPI counter-1 18, FadD28 binding 0, 3CLpro inhibitor 0 and BioA inh -2.
Screening COc1ccc2oc(=O)c(C(=O)NC(C)c3ccccc3)cc2c1 (configuration not stated) returned Mtb FBA inh 44*, GDH-TPI counter-1 12, FadD28 binding -3, 3CLpro inhibitor -6, BioA inh 0, Mtb FBA confirm 142* and GDH-TPI counter-2 87*.
`CCCN(C)C[C@H]1Oc2ncc(-c3ccccc3)cc2C(=O)N([C@H](C)CO)C[C@H]1C` gave BioA inh 3.
CNC(=O)/C(C#N)=C/c1c(N2CCCCCC2)nc2ccccn2c1=O was read as Mtb FBA inh 64*, GDH-TPI counter-1 0, FadD28 binding -3, 3CLpro inhibitor 2, BioA inh -2, Mtb FBA confirm -1 and GDH-TPI counter-2 1.
CC(C)Cc1[nH]c(=O)c(C#N)c2c1CCC2 was read as Mtb FBA inh 52*, GDH-TPI counter-1 29, FadD28 binding -1, 3CLpro inhibitor 5, BioA inh -1, Mtb FBA confirm active and GDH-TPI counter-2 169*.
`CN1/C(=C/C(=O)c2cccs2)Sc2ccccc21` gave Mtb FBA inh 1, GDH-TPI counter-1 -10, FadD28 binding -3, 3CLpro inhibitor 5 and BioA inh -1.
For Cc1ccc(NC(=O)C2CCCN(S(=O)(=O)c3ccc4[nH]c(=O)ccc4c3)C2)cc1C (configuration not stated) the results were Mtb FBA inh 4, GDH-TPI counter-1 16, FadD28 binding -1, 3CLpro inhibitor 0 and BioA inh -3.
For Cc1cc(-c2ccc(Cl)cc2)n2ncnc2n1 the results were Mtb FBA inh 28*, GDH-TPI counter-1 10, FadD28 binding -1, 3CLpro inhibitor 3, BioA inh 0, Mtb FBA confirm 101* and GDH-TPI counter-2 91*.
For COc1ccc(CNC(=O)N(C)C[C@H]2OCc3ccccc3-c3c(n(C)c4ccccc34)C(=O)N([C@@H](C)CO)C[C@@H]2C)cc1 the results were BioA inh 1.
CC(C)NC(=O)Nc1ccc2c(c1)C(=O)N([C@@H](C)CO)C[C@@H](C)[C@@H](CN(C)C(=O)CCCN(C)C)OCCCC[C@@H](C)O2 was read as BioA inh -2.
Cc1cc(OCC(=O)N2CCC[C@@H]2C(=O)O)c2c(C)c(C)c(=O)oc2c1 was read as Mtb FBA inh 84*, GDH-TPI counter-1 8, FadD28 binding -1, 3CLpro inhibitor -5, BioA inh -1, Mtb FBA confirm 123* and GDH-TPI counter-2 98*.
Screening CC(=O)c1ccc(OCC(O)Cn2nnc3ccccc32)cc1 (configuration not stated) returned Mtb FBA inh 0, GDH-TPI counter-1 14, FadD28 binding -1, 3CLpro inhibitor 3 and BioA inh 5.
`CC(=O)N1CCC2(CC1)CC(=O)c1cc(OCC(=O)N3CCC4(CC3)OCCO4)ccc1O2` gave Mtb FBA inh 58*, GDH-TPI counter-1 9, FadD28 binding -3, 3CLpro inhibitor 7, Mtb FBA confirm 27* and GDH-TPI counter-2 25*.
